# Experimental data taken from PubChem BioAssay AID1345085 (National Center for Advancing Translational Sciences (NCATS), 2018).
# Results filed as inconclusive are left out. The source made the active and inactive calls. Calls come from the whole dose curve; as a rule, active = well fitted cell-killing curve with a large enough effect; inconclusive = small, poorly fitted or top-dose-only effect, or effect the other way; inactive = no such curve, though single readings can be large or run the other way.
# Tested on: HeLa
# Assay: Confirmatory qHTS for gynecologic anti-cancer compounds from libraries of approved drugs and bioactive compounds; note: nearly all actives have a fitted effect of over 55% in size
# Settings: gynecologic cancer cell panel viability, ATPlite luminescence, 48 h; series mostly up to 57.6 µM
# Method in brief: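 Cells (1,000/well) plated 16 h, then exposed 48 h at 37 °C to 11 concentrations (1:3) from 57.5 uM to 0.977 nM. Viability by ATPlite luminescence after 15 min; IC50 derived, with HEK 293T used for selectivity index.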
# Potency is the fitted concentration of half-maximal effect.
row,Structure (SMILES),Potency
1,CCN1CCN(Cc2ccc(Nc3ncc(F)c(-c4cc(F)c5nc(C)n(C(C)C)c5c4)n3)nc2)CC1,17.2 µM (active)
2,Nc1ncnc2c1ncn2[C@@H]1O[C@H](CO)C[C@H]1O,inactive
3,CCOc1cc2ncc(C#N)c(Nc3ccc(F)c(Cl)c3)c2cc1NC(=O)/C=C/CN(C)C,24.3 µM (active)
4,COc1cc(N2CCC(N(C)C)CC2)ccc1Nc1ncc(Cl)c(Nc2ccccc2P(C)(C)=O)n1,1.37 µM (active)
5,O=C(/C=C/c1cccc(S(=O)(=O)Nc2ccccc2)c1)NO,5.3 µM (active)
6,CC[C@@]1(O)C(=O)OCc2c1cc1n(c2=O)Cc2cc3cc(O)ccc3nc2-1,0.968 µM (active)
7,CN(Cc1cnc2nc(N)nc(N)c2n1)c1ccc(C(=O)N[C@@H](CCC(=O)O)C(=O)O)cc1,inactive
8,Cc1cc(C(C)Nc2ccccc2C(=O)O)c2nc(N3CCOCC3)cc(=O)n2c1 (configuration not stated),17.2 µM (active)
9,CC(C)Oc1ccc(C(=O)NC(CNC(=O)CN(C)C)Cc2ccc(-c3cn4cccc(C(C)O)c4n3)cc2)cc1Cl (configuration not stated),0.153 µM (active)
10,COc1cc(C(=O)N2CCC(N3CCN(C)CC3)CC2)ccc1Nc1ncc2c(n1)N(C)c1ccccc1C(=O)N2C,17.2 µM (active)
11,C[C@]12CCC(=O)C=C1[C@@H]1C[C@@H]1[C@H]1[C@@H]3[C@@H]4C[C@@H]4[C@@]4(CCC(=O)O4)[C@@]3(C)CC[C@@H]12,4.85 µM (active)
12,CCN(CC)CCCC(C)Nc1ccnc2cc(Cl)ccc12 (configuration not stated),inactive
13,Oc1cn2c(n1)Nc1ccc(Cl)c(Cl)c1C2,0.0106 µM (active)
14,C=CC(=O)Nc1cccc(Oc2nc(Nc3ccc(N4CCN(C)CC4)cc3)ncc2Cl)c1,6.85 µM (active)
15,CC(C)Nc1cc(-c2c[nH]c(C(=O)N[C@H](CO)c3cccc(Cl)c3)c2)c(Cl)cn1,21.7 µM (active)
16,O=C1N(c2ccccc2)c2ccccc2C1(Cc1ccncc1)Cc1ccncc1,inactive
17,CNC(=O)c1ccccc1Nc1nc(Nc2ccc(N3CCOCC3)cc2OC)ncc1Cl,0.769 µM (active)
18,CC(C)C[C@H](NC(=O)[C@H](CCc1ccccc1)NC(=O)CN1CCOCC1)C(=O)N[C@@H](Cc1ccccc1)C(=O)N[C@@H](CC(C)C)C(=O)[C@@]1(C)CO1,10.9 µM (active)
19,CN(c1nccc(=O)[nH]1)C1CCN(c2nc3ccccc3n2Cc2ccc(F)cc2)CC1,inactive

row,Structure (SMILES),Potency
1,C[C@@]1(C(=O)Nc2ccc(F)nc2)CCCN1c1nc(Nc2cc(C3CC3)[nH]n2)c2cccn2n1,0.968 µM (active)
2,COc1cccc2c1C(=O)c1c(O)c3c(c(O)c1C2=O)C[C@@](O)(C(=O)CO)C[C@@H]3O[C@H]1C[C@H](N)[C@H](O[C@@H]2CCCCO2)[C@H](C)O1,12.2 µM (active)
3,Cc1cc(Nc2cc(N3CCN(C)CC3)nc(Sc3ccc(NC(=O)C4CC4)cc3)n2)n[nH]1,1.09 µM (active)
4,C[C@@H](Oc1cc(-c2cnn(C3CCNCC3)c2)cnc1N)c1c(Cl)ccc(F)c1Cl,4.32 µM (active)
5,CNC(=O)c1nn(C)c2c1C(C)(C)Cc1cnc(Nc3ccc(N4CCN(C)CC4)cc3)nc1-2,1.53 µM (active)
6,CCN(CC)CCOc1ccc(/C(=C(\Cl)c2ccccc2)c2ccccc2)cc1,79.4 µM (active)
7,CCN[C@H]1C[C@H](C)S(=O)(=O)c2sc(S(N)(=O)=O)cc21,inactive
8,Cc1cc(SCc2sc(-c3ccc(C(F)(F)F)cc3)nc2C)ccc1OCC(=O)O,inactive
9,Fc1cc(-c2cccc3ncc(-c4cnn(C5CCNCC5)c4)nc23)cc(F)c1CN1CCOCC1,24.3 µM (active)
10,CC(C)Oc1ccc2c(=O)c(-c3ccccc3)coc2c1,21.7 µM (active)
11,CNc1nccc(-c2cccnc2Oc2cc(C(=O)Nc3cccc(C(F)(F)F)c3)ccc2C)n1,15.3 µM (active)
12,CC1=C(CO)C(=O)O[C@@H]([C@@H](C)[C@H]2CC[C@H]3[C@@H]4C[C@H]5O[C@]56[C@@H](O)C=CC(=O)[C@]6(C)[C@H]4CC[C@]23C)C1,2.11 µM (active)
13,CN1CCN(CCOc2cc(OC3CCOCC3)c3c(Nc4c(Cl)ccc5c4OCO5)ncnc3c2)CC1,inactive
14,CCCCN(CCCC)CC(O)c1cc(Cl)cc2c1-c1ccc(Cl)cc1/C2=C/c1ccc(Cl)cc1 (configuration not stated),inactive
15,COc1cc2c(Oc3ccc(-c4cnc(Nc5ccc(F)cc5)n(C)c4=O)cc3F)ccnc2cc1OCCCN1CCOCC1,21.7 µM (active)
16,Cc1ccc(C(=O)Nc2ccc(CN3CCN(C)CC3)c(C(F)(F)F)c2)cc1C#Cc1cnc2cccnn12,1.72 µM (active)
17,Nc1nccc(Oc2ccc(NC(=O)c3c[nH]cc(-c4ccc(F)cc4)c3=O)cc2F)c1Cl,6.85 µM (active)
18,Cc1c(NC(=O)OCC2COCCN2)cn2ncnc(Nc3ccc4c(cnn4Cc4cccc(F)c4)c3)c12 (configuration not stated),34.3 µM (active)
